HP1b binding inh: HP1-beta chromodomain-methylated histone interaction inhibition; Potency, µM (series often up to 114 µM), usual class: inhibitors; AlphaScreen HP1-beta / biotin-H3K9me3 peptide binding; AID 540317; P83916; actives 0.56% (n = 390,000); further: nearly all actives have a fitted effect of over 70% in size
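AlphaScreen: HP1-beta (50 nM) preformed 30 min with biotin-H3(1-18)K9me3 peptide (50 nM) in PBS pH 7.4, 0.01% Tween-20. Compound added for 30 min at RT, then streptavidin donor/nickel chelate acceptor beads (10 ug/mL) for 30 min.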
BAZ2B inh: inhibitors of human BAZ2B bromodomain; Potency, µM (highest dose often 114 µM), actives largely listed as inhibitors; AID 504333; Q9UIF8; actives 4.4% (n = 360,000); AlphaScreen BAZ2B-H3K14Ac peptide displacement; further: nearly all actives have a fitted effect of over 60% in size
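Multi-concentration screen (max 110 uM) measuring displacement of acetylated histone H3 peptide from BAZ2B by AlphaScreen, using 50 nM protein, 50 nM peptide and 10 ug/mL streptavidin donor plus Ni-chelate acceptor beads.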
JMJD2A Tudor: inhibitors of human JMJD2A Tudor domain; O75164; AlphaScreen JMJD2A-Tudor / H3K4me3 peptide binding; Potency, µM (top dose mostly 114 µM), usual class: inhibitors; actives 4.4% (n = 390,000); further: nearly all actives have a fitted effect of over 50% in size
G9a inh: inhibitors of human histone lysine methyltransferase G9a; G9a H3K9 monomethylation, AlphaScreen, 2 h; Potency, µM (top dose mostly 102 µM), hits mostly inhibitors; actives 8.8% (n = 350,000); further: nearly all actives have a fitted effect of over 75% in size
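AlphaScreen detection with an anti-monomethyl H3K9 antibody quantified product after a 2 h room-temperature reaction containing 500 nM biotinylated H3K9 peptide, 20 µM SAM and 20 nM enzyme, which had been preincubated 15 min with compound.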
12-LOX inh: blocks human arachidonate 12S-lipoxygenase; actives 1.1% (n = 580,000); purified 12hLO, xylenol orange hydroperoxide absorbance; Potency, µM (series often up to 108 µM), usual class: inhibitors; P18054
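Hydroperoxide product was detected by ferrous iron/xylenol orange as the 573 to 405 nm absorbance ratio. Arachidonic acid at 40 uM (final) was turned over for 30 min at room temperature by 150 nM human 12hLO, pH 7.0 Hepes buffer, after 15 min compound preincubation.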
PLK1 PBD block: inhibitors of human PLK1 polo-box domain binding; P53350; Plk1 PBD binding of FITC phosphopeptide, fluorescence polarization; Potency, µM, most hits filed as inhibitors; actives 2.8% (n = 360,000); AID 720504; further: series mostly up to about 57 µM; nearly all actives have a fitted effect of over 65% in size
Target sequence (P53350 whole entry, looked up, the tested form may be a part): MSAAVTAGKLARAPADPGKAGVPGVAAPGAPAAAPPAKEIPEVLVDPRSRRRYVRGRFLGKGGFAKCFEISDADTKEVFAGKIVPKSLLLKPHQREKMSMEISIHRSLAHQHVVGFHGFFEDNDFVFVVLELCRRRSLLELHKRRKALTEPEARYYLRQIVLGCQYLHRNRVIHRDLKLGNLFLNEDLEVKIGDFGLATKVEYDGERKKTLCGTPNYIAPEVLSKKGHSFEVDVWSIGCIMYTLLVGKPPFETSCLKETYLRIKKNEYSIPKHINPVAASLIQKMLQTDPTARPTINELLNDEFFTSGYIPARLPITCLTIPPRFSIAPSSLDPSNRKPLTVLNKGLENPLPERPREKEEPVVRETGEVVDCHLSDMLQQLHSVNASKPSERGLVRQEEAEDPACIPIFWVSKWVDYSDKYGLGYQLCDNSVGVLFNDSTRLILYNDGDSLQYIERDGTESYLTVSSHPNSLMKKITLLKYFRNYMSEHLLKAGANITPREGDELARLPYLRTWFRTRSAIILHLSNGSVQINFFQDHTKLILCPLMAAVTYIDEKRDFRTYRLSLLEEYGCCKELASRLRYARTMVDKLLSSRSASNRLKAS
Each line names hits and unclear results; the compound was inactive in the other large screens. Shown are actives, neighbours in structure and some others; about 9% of the full set was active somewhere. The call rests on the fitted dose curve; in most records, active means well fitted curve in the direction sought with a large enough effect; inconclusive means small, poorly fitted or top-dose-only effect, or another doubt; inactive means no such curve, though single readings can be large; an effect the other way counts as inactive or inconclusive.

Cc1ccc(-c2nn(-c3ccccc3)cc2/C=N/n2c(-c3cccs3)n[nH]c2=S)cc1	JMJD2A Tudor inconclusive, G9a inh inconclusive, 12-LOX inh inconclusive
CCOC(=O)CNC(=O)N(C)[C@H]1C[C@H]2c3[nH]c4c(-c5ccccc5)cccc4c3CCN2C(=O)[C@H]1[C@H](C)O	none (no result: HP1b binding inh, BAZ2B inh, JMJD2A Tudor, G9a inh, PLK1 PBD block)
CCCn1c(=O)c2ccccc2n2c(SCC(=O)NCc3cccs3)nnc12	JMJD2A Tudor 25µM, G9a inh inconclusive, PLK1 PBD block 27µM
COc1ccc(CNC(=O)C(=O)NCc2cccnc2)cc1	none (no result: G9a inh)
CC1NC(C)(C)Cc2c1ccc1ccccc21 (stereo unspecified)	none
Clc1cccc(C2=NC(c3cccs3)=Nc3ccc(Br)cc3N2)c1	HP1b binding inh inconclusive, JMJD2A Tudor inconclusive (no result: PLK1 PBD block)
CC1CC(NC(=O)Cc2ccc(Br)cc2)CC(C)(C)C1 (stereo unspecified)	JMJD2A Tudor 39.8µM, PLK1 PBD block 5.97µM
OC(CN1CCCCC1)Cn1c2ccc(Cl)cc2c2cc(Cl)ccc21 (stereo unspecified)	G9a inh inconclusive, 12-LOX inh inconclusive
COc1ccccc1OCc1cc(C(=O)N(C)CCC2CCOCC2)no1	none (no result: HP1b binding inh, BAZ2B inh, JMJD2A Tudor, G9a inh)
COc1ccc(NC(=O)C2=C(C)Nc3nc(SCc4ccccc4C)nn3C2c2cc(OC)c(O)c(OC)c2)cc1 (stereo unspecified)	BAZ2B inh 79µM, 12-LOX inh inconclusive (no result: PLK1 PBD block)
Cc1cc(C)nc(SCC(=O)N/N=C/c2cccn2-c2cccc(C(F)(F)F)c2)n1	BAZ2B inh inconclusive, JMJD2A Tudor inconclusive, G9a inh inconclusive, 12-LOX inh inconclusive
O=C(c1ccccc1)N1CCCC(C(=O)N2CCCCC2)C1 (stereo unspecified)	none
Cc1cc(OCc2cc(C(=O)N(C)CC3CCOCC3)no2)cc(C)c1Cl	JMJD2A Tudor inconclusive, PLK1 PBD block 27µM
N#Cc1c(-c2ccccc2)nc(SCc2cccc(Cl)c2)[nH]c1=O	12-LOX inh 40µM, PLK1 PBD block 27µM
CN1CCCN(C2C3CC4CC(C3)CC2C4)CC1 (stereo unspecified)	HP1b binding inh inconclusive, BAZ2B inh inconclusive, JMJD2A Tudor 1µM, G9a inh 10µM, 12-LOX inh inconclusive
Cc1cccc(C)c1NC(=O)c1ccc(-c2cc(F)ccc2F)o1	none (no result: HP1b binding inh, BAZ2B inh, JMJD2A Tudor, G9a inh)
O=C(c1cn(-c2ccccc2Br)nn1)N1CCc2ccccc2C1	none (no result: HP1b binding inh, BAZ2B inh, JMJD2A Tudor, G9a inh, PLK1 PBD block)
CN1CCc2nc3sc(C(=O)C45CC6CC(CC(C6)C4)C5)c(N)c3cc2C1	BAZ2B inh inconclusive, G9a inh 2.24µM, 12-LOX inh inconclusive
CCOc1ccc(-c2cc(C(=O)N3CCCC3)c3ccccc3n2)cc1	G9a inh inconclusive (no result: 12-LOX inh)
Cc1ccc(/C=C/C(=O)Nc2cc(=O)n(C)c(=O)n2C)o1	JMJD2A Tudor inconclusive, G9a inh 3.98µM
CCC1(C)Cc2ccccc2-c2nc(NCCO)n(-c3ccc(C)cc3)c(=O)c21 (stereo unspecified)	none
N=C1c2ccccc2CN1NC(=O)COc1ccc(Cl)cc1	G9a inh 35µM
CC(C)c1ccccc1OCC(=O)Nc1ccc2[nH]ncc2c1	G9a inh 71µM
CCCCCC(=O)Nc1ccc(C(=O)COC(=O)c2ccccn2)cc1	G9a inh 50.1µM, 12-LOX inh inconclusive
Cc1nnc(SCC(=O)Nc2cccc(S(=O)(=O)N3CCCCC3)c2)s1	none
O=C(C(c1ccccc1)c1ccccc1)N1CCN(Cc2ccccn2)CC1	HP1b binding inh inconclusive, BAZ2B inh 56µM, JMJD2A Tudor 4µM, G9a inh inconclusive, 12-LOX inh inconclusive
Cc1ccc(S(=O)(=O)N2CCN(C(=O)CN3C(=O)NC4(CCOc5ccccc54)C3=O)CC2)cc1 (stereo unspecified)	G9a inh 56µM
CCOC(=O)c1ccoc1CSCc1ccc(C(=O)OC)o1	12-LOX inh inconclusive, PLK1 PBD block 27µM
O=C(Cn1c2[n+](c3ccc(C(F)(F)F)cc31)CCCCC2)Nc1ccccc1	G9a inh inconclusive, 12-LOX inh inconclusive
CCOC(=O)C1(CCOc2ccccc2)CCN(Cc2cccc(OC)c2O)CC1	JMJD2A Tudor inconclusive, 12-LOX inh 7.1µM (no result: G9a inh)
CSc1nc(-c2ccccc2)nc2c1COC(C)(C)C2	JMJD2A Tudor inconclusive, G9a inh inconclusive, PLK1 PBD block 30µM
O=S(=O)(NNc1nccc(C(F)(F)F)n1)c1cccc(Cl)c1Cl	G9a inh 8.9µM
COc1ccc(N2CCN(C(=O)COC(=O)c3ccc(CSC)o3)CC2)cc1	BAZ2B inh inconclusive, G9a inh 16µM
COc1ccc(-c2cc(C3CCN(Cc4ccc([N+](=O)[O-])cc4)CC3)[nH]n2)cc1	HP1b binding inh inconclusive, BAZ2B inh inconclusive, JMJD2A Tudor 45µM, G9a inh 45µM, 12-LOX inh inconclusive
O=C(NNC(=O)C12CC3CC(CC(C3)C1)C2)c1cccc(O)c1	none

Source: PubChem BioAssay (National Center for Advancing Translational Sciences (NCATS))
